pAkt inh = HTS Assay for Inhibitors of Akt Phophorylation: Primary Screen. Neuro2A IGF-stimulated pAkt S473 HTRF, 20 min; hits give low values. activity change, % for hits at 50 µM. hit rate 0.32% among 360,000. AID 651550, 2012; in the data active means activity change below about -80%; inconclusive means mostly about -51% to -80%
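Neuro2A cells in DMEM with 0.5% FBS, overnight at 37 deg C, given compound at single 50 µM final, then IGF (6 nM final) for 20 min at 37 deg C. Lysed; phospho-Akt Ser473 by HTRF after 24 h, 665/615 ratio.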
RGS4 inhibitor = Inhibitors of Regulator of G Protein Signaling (RGS) 4: qHTS; Regulator of G-protein signaling 4 (Homo sapiens), P49798; hit rate 0.039% among 390,000; Potency, µM (series often up to 114 µM), hits mostly inhibitors; Transcreener GDP fluorescence polarization, RGS4-accelerated GTP hydrolysis; active means well fitted curve in the direction sought with a large enough effect; inconclusive means small, poorly fitted or top-dose-only effect, or another doubt; inactive means no such curve, though single readings can be large; an effect the other way counts as inactive or inconclusive; further: nearly all actives have a fitted effect of over 75% in size
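MLSMR compounds (23 nl, pin-transferred) preincubated 10 min at room temperature with a 500nM (2x) first reagent, then RGS4 at 900nM (2x) plus Transcreener GDP mix added; fluorescence polarization (620/688 nm) read before and after 90 min at 30 °C.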
CtBP-E1A inh = qHTS Assay for Inhibitors of the CtBP/E1A Interaction; CtBP / adenovirus E1A interaction (AlphaScreen); AlphaScreen GST-E1A/His-CtBP binding, 1536-well; hits give low values; activity change, % (concentration not given with the values); hit rate 0.49% among 340,000
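GST-E1A and His-tagged CtBP (125 nM each as 5X stock) were preincubated with pin-transferred compound for 2 h at 37 °C in the dark, then glutathione donor and nickel acceptor beads were added for 1 h before AlphaScreen reading.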
GRP78 ERSR act = qHTS for Inducers of the Endoplasmic Reticulum Stress Response (ERSR) in Human Glioma: qHTS. Potency, µM, hits mostly activators. AID 602332, 2012. hit rate 0.02% among 420,000. U87-MG GRP78 promoter luciferase reporter, 16 h; active means well fitted curve in the direction sought with a large enough effect; inconclusive means small, poorly fitted or top-dose-only effect, or another doubt; inactive means no such curve, though single readings can be large; an effect the other way counts as inactive or inconclusive; further: series mostly up to about 76 µM; nearly all actives have a fitted effect of over 35% in size
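ERSR induction read as luciferase luminescence (Bright-Glo, 10 min at room temperature) in stably transfected human U87-MG glioma cells exposed to compounds for 16 h, using GRP78 as sensor.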
Six1-Eya2 blk = qHTS Assay for Inhibitors of the Six1/Eya2 Interaction; AlphaScreen GST-Six1/His-Eya2 binding, biochemical; hits give low values; hit rate 0.56% among 360,000; Homeobox protein SIX1 (Homo sapiens) + Protein phosphatase EYA2 (Homo sapiens), …; activity change, % (test concentration not listed); AID 651725, 2012
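AlphaScreen luminescence read after one hour at 37 °C in darkness. Pin-transferred compounds met GST-Six1 and His-Eya2 protein (5X stock 250 nM/500 nM) plus glutathione donor and Ni-chelate acceptor beads (5X, 50 ug/mL).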
Numbers stand for hits; – = inactive; ? = inconclusive; · = no result shown. Only some compounds are listed: those with a hit (about 0.88% of all), similar ones and a draw of the others. Unless noted, no stated cut-off is given here; in the data, active means activity change below about -65%; inconclusive means mostly about -30% to -63%; inactive means weaker than that.

SMILES	pAkt inh	RGS4 inhibitor	CtBP-E1A inh	GRP78 ERSR act	Six1-Eya2 blk
CC(C)(C)n1ncc2c(=O)n(Cc3cccc(OC(F)F)c3)cnc21	·	·	·	–	·
Cc1ccc(S(=O)(=O)Nc2ccc(O)c3cccnc23)cc1	–	–	–	–	–
O=C(Cc1ccccc1)Nc1nc2ccc(Cl)cc2c2nc(-c3ccco3)nn12	·	37.7µM	·	–	·
CCSc1nnc(C(C)NC(=O)c2ccc(OC)cc2)n1C (stereo not given)	·	·	·	–	·
CN1CCc2c(sc3nc(SCC(=O)N4CCOCC4)n(-c4ccc(Cl)cc4)c(=O)c23)C1	–	–	-80	–	–
Cc1ccc(/C(O)=C2\C(=O)C(=O)N(CC(C)O)C2c2cccc(F)c2)cc1 (stereo not given)	-112.7%	–	–	–	–
c1cncc(CSc2ccc(-c3cccnc3)nn2)c1	–	–	–	–	–
O=c1[nH]c(=S)[nH]c2n[nH]nc12	·	·	·	–	·
Cc1cc2nc(SCC(=O)Nc3nonc3C)c3c(c2cc1C)CCCC3	-91%	–	–	–	–
O=C(CSc1nccn1C1CCCC1)Nc1ccc(C(F)(F)F)cc1	·	–	·	–	·
CCOc1ccc(C(=O)N/N=C/c2ccc(-c3ccc(S(=O)(=O)Nc4ncccn4)cc3)o2)cc1	–	–	?	–	?
Cc1nn(-c2ccccc2)c(C)c1/C=N/O	-111%	–	–	–	–
CN(C)c1ccc(N=Nc2nccs2)cc1	–	·	?	–	-83
c1ccc2c(c1)CCCN2	·	·	·	–	·
CN1C[C@H]2c3ccccc3Oc3ccc(Cl)cc3[C@@H]2C1	·	·	·	–	·
O=C(N/N=C/c1cc(Cl)ccc1O)c1ccc(Br)cc1	–	?	?	–	?
CC(=O)Nc1ccc(-c2csc(NC(=O)c3ccc(C)o3)n2)cc1	·	–	–	–	–
N#Cc1c(N)nc(SCC(=O)C23CC4CC(CC(C4)C2)C3)c(C#N)c1-c1ccc(Cl)cc1	-82%	–	–	–	–
COc1ccc2c(c1)C(c1cccs1)=NNC(c1ccncc1)=N2	–	–	–	–	–
Oc1ccccc1C(Nc1nccs1)c1ccc2cccnc2c1O (stereo not given)	–	–	-93	–	-77
O=C(N/N=C/c1c(O)ccc2ccccc12)c1ccc(Br)o1	–	?	?	–	?
c1ccc(-c2ccc(SCc3cccnc3)nn2)nc1	–	–	-89	–	-91
COc1cccc(/C=C/c2ccnc3ccccc23)c1OC	·	·	·	–	·
O=C(NN=Cc1c(O)ccc2ccccc12)c1ccncc1	–	?	?	–	-88.6
C[C@@H](C(=O)Nc1nc(-c2ccccn2)cs1)N1C(=O)C2CCCCC2C1=O (stereo not given in full)	–	?	-89.6	–	-90.4
SMILES	pAkt inh	RGS4 inhibitor	CtBP-E1A inh	GRP78 ERSR act	Six1-Eya2 blk
CCn1c(SCC(=O)NC2CCCCC2)nnc1-c1cccs1	-98.1%	–	–	–	–
COc1cc(/C=N/Nc2nncn2N)ccc1OCc1c(C)no[n+]1[O-]	–	–	–	–	–
O=C1/C(=C\c2ccco2)SC(=S)N1c1ccc(O)cc1	–	–	–	–	–
Cn1nccc1C(=O)N/N=C/c1c(O)ccc2ccccc12	–	–	-82.8	–	-86.7
CCOC(=O)c1sc(NC(=O)CNCc2ccccn2)c(C(=O)OCC)c1C	–	–	-71	–	?
CCOCCSc1nc2c(c(=O)[nH]c(=O)n2C)n1CCCc1ccccc1	-114%	–	–	–	–
O=c1cc(/C=C/c2ccc([N+](=O)[O-])cc2)c2ccccc2[nH]1	·	·	·	–	·
O=C(N/N=C/c1ccccc1O)c1cc[n+]([O-])cc1	–	–	-94	–	-78
C=CCn1c(CNc2ccc(C)cc2)nnc1SCC(=O)N/N=C/c1ccc(O)cc1O	–	–	-81.6	–	-86.1
c1ccc(-c2[nH]ncc2-c2ccnc3ccccc23)nc1	·	·	·	–	·
O=C(N/N=C/c1c(O)n(Cc2ccco2)c(=O)[nH]c1=O)c1ccccc1	–	–	-85	–	-86
CC[N+]1(CC(=O)c2ccc(Cl)cc2)CCCCC1	·	·	·	–	·
Cn1cnnc1Sc1ccc(CN2CCOc3ccc(C4=Cc5ccccc5CC4)cc3C2)o1	·	·	·	–	·
COc1ccc(OC)c(/C=C/C(=O)OCC(=O)N2CCCCC2)c1	–	–	-77	–	–
O=C(N/N=C/c1ccccn1)c1ccc(Br)o1	–	–	-75	–	-66
O=C1CSC(=S)N1/N=C/c1ccc2c(c1)OCCO2	–	?	-82	–	–
O=C(CSc1nnc(-c2cccs2)n1-c1ccccc1)Nc1ccccc1	-92.0%	–	–	–	–
Cc1cc(C)c2nc(C)cc(N/N=C/c3ccc(O)cc3)c2c1	–	–	-86.0	–	?
Oc1c(C(Nc2ccccn2)c2ccccc2F)ccc2cccnc12 (stereo not given)	·	–	·	–	·
CCN1CCCC1CNC(=O)c1cnn(-c2nccc(-c3cc(OC)ccc3OC)n2)c1C (stereo not given)	·	·	·	–	·
Cc1cccc(NC(=O)c2nc(S(C)(=O)=O)ncc2Cl)c1	·	?	·	–	·
O=C(O)CN(CC(=O)O)CC(=O)O	–	–	-96	–	-73
COc1ccccc1/C=C/c1cncc(/C=C/c2ccccc2OC)c1	·	·	·	–	·
O=C(COc1ccc([N+](=O)[O-])cc1)Nc1nc(-c2ccccn2)cs1	–	–	-91.7	–	-78.8
COc1ccccc1NC(=O)c1oc2ccccc2c1NC(=O)c1cc(OC)c(OC)c(OC)c1	-93.5%	–	–	–	–
SMILES	pAkt inh	RGS4 inhibitor	CtBP-E1A inh	GRP78 ERSR act	Six1-Eya2 blk
COc1cc(CO)cc(Br)c1OCC(=O)O	–	?	–	–	–
COC(=O)C1=C(C)NC(C)=C(C(=O)OCCSc2ccccc2)C1C (stereo not given)	·	38µM	·	–	·
C[N+]1(CC(=O)c2ccc3c(c2)CCCC3)CCOCC1	·	·	·	–	·
O=C(CSc1nnnn1C1CCCC1)Nc1ccc(F)cc1	-110.4%	–	–	–	–
CCn1c(C)nc2cc(C(=O)N/N=C/c3cccc(O)c3O)ccc21	–	–	-94	–	-80
CCCSc1cc(N2CCN(C)CC2)nc(-c2ccc(OC)cc2)n1	-89%	–	–	–	–

Source: PubChem BioAssay
